High-throughput results (PubChem BioAssay)
Anthrax LF inh2 – anthrax lethal factor protease inhibition; P15917; multiplex microsphere protease cleavage assay, LF; inhibition, % at 10 µM; 360,000 compounds, 0.12% hits; further: plate controls were buffer without enzyme for full effect and enzyme alone for no effect
Target sequence (P15917 whole entry, looked up): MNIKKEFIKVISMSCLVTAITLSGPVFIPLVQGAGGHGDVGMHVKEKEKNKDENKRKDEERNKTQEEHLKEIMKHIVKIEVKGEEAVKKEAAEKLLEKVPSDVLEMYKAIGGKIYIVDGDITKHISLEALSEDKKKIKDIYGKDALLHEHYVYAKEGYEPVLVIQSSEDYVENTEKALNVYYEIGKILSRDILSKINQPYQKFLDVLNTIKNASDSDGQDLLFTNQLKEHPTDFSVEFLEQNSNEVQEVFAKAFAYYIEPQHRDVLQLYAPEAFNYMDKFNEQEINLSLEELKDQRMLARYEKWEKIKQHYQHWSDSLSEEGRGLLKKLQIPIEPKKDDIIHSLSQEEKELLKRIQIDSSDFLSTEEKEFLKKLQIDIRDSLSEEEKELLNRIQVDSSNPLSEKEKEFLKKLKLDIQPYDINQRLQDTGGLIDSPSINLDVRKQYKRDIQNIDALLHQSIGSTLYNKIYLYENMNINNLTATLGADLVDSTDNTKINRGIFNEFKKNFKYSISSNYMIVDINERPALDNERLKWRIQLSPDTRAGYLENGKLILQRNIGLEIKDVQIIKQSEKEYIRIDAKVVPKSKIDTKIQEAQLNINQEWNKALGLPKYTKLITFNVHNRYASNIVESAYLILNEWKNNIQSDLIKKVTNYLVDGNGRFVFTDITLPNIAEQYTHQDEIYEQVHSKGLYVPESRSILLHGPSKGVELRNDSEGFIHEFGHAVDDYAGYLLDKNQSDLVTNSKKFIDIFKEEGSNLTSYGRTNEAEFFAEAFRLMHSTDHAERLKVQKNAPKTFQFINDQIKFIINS
BoNT A protease – blocks Botulinum neurotoxin A light chain protease; inhibition, % at 10 µM; multiplex microsphere protease substrate cleavage, flow cytometry; 360,000 compounds, 0.17% hits; AID 588499; further: plate controls were buffer without enzyme for full effect and enzyme alone for no effect
Autofluor counter – counter-screen for toxin protease inhibitors: compound fluorescence. compound autofluorescence counterscreen, microsphere flow cytometry; hits give high values. fluorescence intensity (no concentration beside the values). 360,000 compounds, 3.1% hits. AID 624483; in the data active means fluorescence intensity above about 16000; inconclusive means no clear call, values can overlap the other calls
BoNT-F LC inh – inhibitors of Botulinum neurotoxin F light chain protease; Multiplex microsphere protease cleavage assay, flow cytometry; inhibition, % at 10 µM; 360,000 compounds, 0.22% hits; AID 588497; in the data active means inhibition above about 35%, passing the limit was not always enough; inconclusive means no clear call, values can overlap the other calls; further: plate controls were buffer without enzyme for full effect and enzyme alone for no effect
PriA SSB inh – blocks PriA binding to SSB C-terminal tail; AlphaScreen SSBct-PriA binding, biotinylated peptide; inhibition, % at 33 µM; 430,000 compounds, 0.6% hits; AID 1272365; in the data active means inhibition mostly above about 37%, no sharp cut-off; inactive means mostly below about 20%;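 further: plate controls were negative control peptide for no effect and reference peptide for full effect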
Active calls of the source: *; ! = repeats disagree. Sampled rows, rich in hits. Any-hit rate of the full collection: about 3.1%. Unless noted, no stated cut-off is given here; in the data, active means inhibition above about 30%; inconclusive means no clear call, values can overlap the other calls; inactive means below that.

What do the screens show for `O=C(c1cccc2ccccc12)N1CCC(c2ccsc2)CC1`?
PriA SSB inh: 2

How did C=Cc1ccc(CN2CCCN(Cc3ccc(F)cc3)S2(=O)=O)cc1 do in these assays?
Anthrax LF inh2: -6; BoNT A protease: 0; Autofluor counter: 4100; BoNT-F LC inh: 45*; PriA SSB inh: 3

Results for CCN(CC)C(=O)CSc1nnc(-c2ccccc2)n1-c1ccccc1 ?
Anthrax LF inh2: -3; BoNT A protease: 0; Autofluor counter: 4741; BoNT-F LC inh: -3; PriA SSB inh: 0

What do the screens show for `O=C(c1ccc(Cn2ccnc2)cc1)N1CCC(Oc2ccc(C(F)(F)F)cn2)CC1`?
PriA SSB inh: -6

What do the screens show for `Cc1cc(C(=O)CCl)c(C)n1CCc1ccc(Cl)cc1`?
Anthrax LF inh2: -3; BoNT A protease: 0; Autofluor counter: 3537; BoNT-F LC inh: 0; PriA SSB inh: 41*

What do the screens show for `Cc1ccc(SCC(=O)O/N=C(\N)c2ccc([N+](=O)[O-])cc2)cc1`?
Anthrax LF inh2: -1; BoNT A protease: 3; Autofluor counter: 22162*; BoNT-F LC inh: 3; PriA SSB inh: inactive

Results for Cc1cnc2n(c1=O)CC(C(=O)N1c3ccccc3CC1C)CS2 (stereo not given) ?
PriA SSB inh: -21

Results for CC1Cc2cc(-c3cc(CC(=O)N4CCC(C(N)=O)CC4)no3)ccc2O1 (stereo not given) ?
PriA SSB inh: -15

Results for O=C(c1ccc(Br)cc1)c1ccc(N2CCOCC2)c([N+](=O)[O-])c1 ?
PriA SSB inh: 82*

How did CN=c1scc(-c2c[nH]c3ccccc23)n1C do in these assays?
Anthrax LF inh2: 0; BoNT A protease: 0; Autofluor counter: 5183; BoNT-F LC inh: 2; PriA SSB inh: -1

How did COCCCNC(=O)Cn1cc(C(C)=O)c2ccccc21 do in these assays?
Anthrax LF inh2: -1; BoNT A protease: -3; Autofluor counter: 20880*; BoNT-F LC inh: -5; PriA SSB inh: -27

Results for CN(C)S(=O)(=O)c1cccc(NC(=S)NN=Cc2cc(Br)ccc2O)c1 ?
PriA SSB inh: 47*

What do the screens show for `O=C(Nc1nc(-c2ccccn2)cs1)c1cc(S(=O)(=O)N2CCOCC2)ccc1Cl`?
PriA SSB inh: 116*

Results for CCOc1ccccc1NC(=O)C(=O)NCC(c1ccc2c(c1)CCN2C)N(C)C (stereo not given) ?
PriA SSB inh: 42

How did CCN(CCCNC(=O)COc1cc(=O)n(CC)c2ccccc12)c1ccccc1 do in these assays?
Anthrax LF inh2: -3; BoNT A protease: inconclusive; Autofluor counter: 19587*; BoNT-F LC inh: -1; PriA SSB inh: 2

How did CC(C)OC(=O)c1nnn(-c2nonc2N)c1CN1CCc2ccccc2C1 do in these assays?
Anthrax LF inh2: 0; BoNT A protease: 0; Autofluor counter: 5610; BoNT-F LC inh: -5; PriA SSB inh: -2

What do the screens show for `C(=N\n1cnnc1)/c1cccn1-c1ccccc1`?
Anthrax LF inh2: -2; BoNT A protease: -2; Autofluor counter: 16775*; BoNT-F LC inh: -4

How did COc1ccc(CCNc2nc(-c3ccccn3)cs2)cc1OC do in these assays?
Anthrax LF inh2: -1; BoNT A protease: -2; Autofluor counter: 4081; BoNT-F LC inh: -5; PriA SSB inh: 39*

How did Cc1ccc(S(=O)(=O)N(CC(=O)N2CCN(c3ccc(F)cc3)CC2)C2CCCCC2)cc1 do in these assays?
Anthrax LF inh2: 1; BoNT A protease: -1; Autofluor counter: 23859*; BoNT-F LC inh: -7; PriA SSB inh: -4

Results for FC(F)(F)c1ccccc1-c1ccc(-c2nn3c(-c4ccccc4)nnc3s2)cc1 ?
PriA SSB inh: -8

What do the screens show for `O=S(=O)(CCOc1ccccc1)N1CCc2ccccc21`?
PriA SSB inh: -14

Results for O=C(CCCN1C(=O)c2cccc3cccc(c23)C1=O)NCc1cccnc1 ?
Anthrax LF inh2: -3; BoNT A protease: 0; Autofluor counter: 3841; BoNT-F LC inh: 1; PriA SSB inh: -6

What do the screens show for `CCOc1ccc(-c2c[n+](=O)c3c(n2[O-])CCCC3)c(OCC)c1`?
Anthrax LF inh2: 0; BoNT A protease: -1; Autofluor counter: 19889*; BoNT-F LC inh: -6; PriA SSB inh: -17

How did COc1ccc(C(=O)C2CCCN(Cc3c(O)cccc3OC)C2)cc1OC (stereo not given) do in these assays?
Anthrax LF inh2: -18; BoNT A protease: -3; Autofluor counter: 4574; BoNT-F LC inh: 37*; PriA SSB inh: 3

What do the screens show for `O=CN(/C=C1\Sc2ccccc2C1=O)Cc1ccccc1`?
Anthrax LF inh2: 1; BoNT A protease: 2; Autofluor counter: 22692*; BoNT-F LC inh: 3; PriA SSB inh: 7

How did COc1ccc2nc(SCC(=O)Nc3ccccc3C)[nH]c2c1 do in these assays?
Anthrax LF inh2: 0; BoNT A protease: 0; Autofluor counter: 20993*; BoNT-F LC inh: 0; PriA SSB inh: 5

Results for O=C1Nc2ccccc2N=C(c2ccccc2)C1Br (stereo not given) ?
Anthrax LF inh2: -6; BoNT A protease: -1; Autofluor counter: 5258; BoNT-F LC inh: -6; PriA SSB inh: 1

Results for NCCCCCc1nnc(SCc2ccc(Cl)cc2Cl)o1 ?
Anthrax LF inh2: inconclusive; BoNT A protease: inconclusive; Autofluor counter: inconclusive; BoNT-F LC inh: inconclusive; PriA SSB inh: -15

Results for O=C(Nc1ccccc1)OC1CCCC(NC(=O)c2cccc(C(F)(F)F)c2)C1 (stereo not given) ?
PriA SSB inh: -16

How did COC(=O)c1cccc(S(=O)(=O)N2CCC(C)CC2)c1 do in these assays?
Anthrax LF inh2: 8; BoNT A protease: 0; Autofluor counter: 3308; BoNT-F LC inh: 1; PriA SSB inh: -17

How did COc1ccc(N=NC2C(=O)N(c3ccccc3)N=C2C)cc1 (stereo not given) do in these assays?
Anthrax LF inh2: -8; BoNT A protease: -2; Autofluor counter: 3567; BoNT-F LC inh: -32; PriA SSB inh: 43*

Results for CC(C)C(=O)Nc1ccc(NC(=S)NC(=O)c2cc3ccccc3o2)cc1 ?
Anthrax LF inh2: 1; BoNT A protease: -1; Autofluor counter: 4307; BoNT-F LC inh: -8; PriA SSB inh: 1

What do the screens show for `O=C1CCCN1Cc1cn(C2CN(C(=O)CCS(=O)(=O)c3ccccc3)C2)nn1`?
PriA SSB inh: -8

How did CCn1c(SCc2nc(CC(=O)Nc3ccccc3OC)no2)nnc1-c1cccs1 do in these assays?
Anthrax LF inh2: -6; BoNT A protease: -1; Autofluor counter: 22928*; BoNT-F LC inh: -2; PriA SSB inh: 8

What do the screens show for `CCn1c(NC(=O)c2ccco2)c(-c2ccccc2Cl)c(=O)c2ccccc21`?
Anthrax LF inh2: 3; BoNT A protease: 1; Autofluor counter: 23199*; BoNT-F LC inh: 5; PriA SSB inh: -14

Results for COc1cccc(NC(=O)NCCCCc2ccccc2)c1 ?
Anthrax LF inh2: -3; BoNT A protease: 0; Autofluor counter: inconclusive; BoNT-F LC inh: 10; PriA SSB inh: -9

What do the screens show for `O=c1cc(O)nc(C(F)(F)F)[nH]1`?
PriA SSB inh: -17

What do the screens show for `C=CC(=O)Nc1ccc(N(C)c2ccnc(Nc3ccc(N4CCN(C)CC4)cc3)n2)cc1`?
Anthrax LF inh2: -16; BoNT A protease: 0; Autofluor counter: 2818; BoNT-F LC inh: -58; PriA SSB inh: 44*
